Source: PubChem BioAssay
Pf growth 48h: P. falciparum growth inhibition at 48 hours (one generation) | P. falciparum luciferase growth in erythrocytes, 48 h | AID 504832 | Potency, µM (highest dose often 28.7 µM), without a hit: at the highest dose activity change, negative = inhibition, actives largely listed as inhibitors | 310,000 tested, 5.9% active; active = well fitted inhibition curve with a large enough effect; inconclusive = small, poorly fitted or top-dose-only effect, or another doubt; inactive = no such curve, though single readings can be large or run the other way; note: potency is the fitted concentration of half-maximal effect; % is set by controls: 0 for no effect and ±100 for the full control effect
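Cell-based growth assay: transgenic P. falciparum expressing firefly luciferase, cultured in red cells within RPMI 1640 containing 0.5% w/v Albumax, 24 mM bicarbonate and gentamycin. A drop in luciferase activity indicates inhibition.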
Pf growth 96h: P. falciparum growth inhibition at 96 hour, primary screen for plastid delayed-death inhibitors | Potency, µM (highest dose often 28.7 µM), for the others: at the top dose activity change, negative = inhibition, actives largely listed as inhibitors | 320,000 tested, 6.9% active | P. falciparum luciferase reporter growth, 96 h; active = well fitted inhibition curve with a large enough effect; inconclusive = small, poorly fitted or top-dose-only effect, or another doubt; inactive = no such curve, though single readings can be large or run the other way; note: potency is the fitted concentration of half-maximal effect; % is set by controls: 0 for no effect and ±100 for the full control effect
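Delayed-death screen, second-generation endpoint: infected erythrocytes, 2% hematocrit, 0.05% parasitemia final; 96 hours at 37 C, 5% CO2; luciferase detection reagent; luminescence decrease equals reduced growth.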
Cycloheximide cs: counter-screen for Shiga toxin inhibitors: cycloheximide protein synthesis inhibition; max response, %; cell reporter, cycloheximide protein synthesis inhibition counterscreen; AID 2314; 300,000 tested, 12% active; in the data active = max response mostly above about 13%, no sharp cut-off; inactive = mostly below about 14%; note: read at 38.3 µM for the half of the compounds with a filed dose; 0% is about no effect
Shiga toxin inh: inhibitors of Shiga toxin in Vero cells; Vero cells, Shiga toxin protein synthesis inhibition reporter; inhibition, % at 38.7 µM; 290,000 tested, 9.2% active; AID 2315; in the data active = inhibition mostly above about 28%, no sharp cut-off; inactive = mostly below about 43%; note: 0% is about no effect
SARS PLpro yeast: SARS-CoV PLP inhibition in yeast. 330,000 tested, 0.19% active. S. cerevisiae expressing SARS-CoV PLpro, growth rescue. Potency, µM (series often up to 32.9 µM), inactives show at the top dose activity, positive = growth rescue, hits mostly activators; note: potency is the fitted concentration of half-maximal effect; 0% is about no effect; nearly all actives have a fitted effect of over 55% in size
NS1 function inh: influenza NS1 inhibition; Potency, µM (doses to about 46.1 µM), for inactives: top-dose activity, positive = more growth; 270,000 tested, 0.4% active; note: potency is the fitted concentration of half-maximal effect; actives are rising curves; nearly all actives have a fitted effect of over 50% in size
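OD600 was taken as the measure of yeast growth restored by compound in an NS1-expressing S. cerevisiae strain. Cells had been washed out of glucose medium and diluted 1:100 into galactose -URA medium, pH 6.0.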
An asterisk follows results filed as active; ? = inconclusive; / = no result given; [ ] = dose if it differs, or a comment. This is a sample that favours compounds with a hit; in the whole collection about 21% have one here. Unless noted, calls come from the whole dose curve.

SMILES	Pf growth 48h	Pf growth 96h	Cycloheximide cs	Shiga toxin inh	SARS PLpro yeast	NS1 function inh
CC1CC(C)CN(C(=S)SCc2nc(N)nc(Nc3ccccc3)n2)C1 (configuration not stated)	?	?	-1	21	0%	11%
O=C1c2ccccc2C(=O)N1Cc1nc(-c2ccccn2)no1	115%	17%	46*	47*	/	-3%
C/C(=N\Nc1cccc(C(=O)O)c1)c1cc2ccccc2o1	113%	70%	71*	198*	-7%	/
CCCOc1ccc(C(=O)NNC(=S)NC(=O)CC)cc1	?	15µM*	18	-16	-6%	-169%
CCOc1ccc(N(C(=O)Cn2nnc3ccccc32)C(C(=O)NC(C)(C)CC)c2cccn2C)cc1 (configuration not stated)	13µM*	2%	-1	11	-13%	10%
COc1cc(NC(=O)c2c(F)cccc2F)c(Cl)cc1Cl	-12%	8%	-2	-6	2%	/
O=C(CCC(=O)N1CCN(c2ccc(C(F)(F)F)cn2)CC1)c1cccs1	-21%	-13%	/	/	3%	/
CCOc1ccc(C2=C(C(C)=O)Sc3nnc(C)n3N2C(C)=O)cc1	/	/	20*	45	/	/
COC(=O)c1ccc(Cn2cc(Cl)cn2)o1	-2%	18%	-1	-15	0%	0%
CC(OC(=O)c1cc(=O)[nH]c2ccccc12)c1ccccc1 (configuration not stated)	12%	/	32*	70*	-3%	-24%
O=C(NNC(=O)c1ccc(Br)s1)c1ccc(F)c(S(=O)(=O)N2CCOCC2)c1	-12%	10µM*	/	/	1%	/
O=C(Cc1c(Cl)cccc1Cl)OCC(=O)N1CCOCC1	/	/	/	/	-1%	/
CCCC(=O)NC(c1ccccc1)c1ccc2cccnc2c1O (configuration not stated)	2.3µM*	?	10	/	?	-114%
OC(c1ccccn1)(c1ccccn1)c1ccccn1	?	?	2	10	?	8%
COc1cc(OC)cc(C(=O)N[C@H](C(=O)OCC(=O)Nc2sccc2C#N)C(C)C)c1	-16%	15%	-1	-4	-1%	/
O=C(CSc1ccccn1)N/N=C/c1c[nH]c2ccccc12	10%	?	14*	-1	6%	/
COC(c1ccccc1)c1nnc(CCC(=O)N(C)CCCC2CCCC2)o1 (configuration not stated)	-6%	?	27*	46*	0%	-31%
O=C(CC12CCC(CC1)C2)NCc1ccc2c(c1)OCO2	60%	?	26*	44*	-4%	0%
CN(Cc1ccccc1)C(=S)NC(=O)c1cccs1	?	2%	8	2	0%	-63%
N#Cc1ccc(NC(=O)CCc2ccc(S(=O)(=O)N3CCOCC3)cc2)cc1	/	?	-3	-1	24%	2%
COC(=O)[C@H]1C(=O)[C@H](C(=O)OC)[C@@H]2CC[C@H]1N2C	/	/	/	/	/	-3%
Fc1ccccc1NC(=S)N(CCCN1CCOCC1)Cc1cccnc1	-6%	?	-4	-9	4%	/
O=C(NC1CCCC1)C(c1ccccc1)N(Cc1ccco1)C(=O)Cc1cccs1 (configuration not stated)	-9%	7%	-3	-12	-23%	8%
CC1CCN(c2nnc(-c3cccs3)c3ccccc23)CC1	-1%	?	16*	60	-1%	-27%
CCOC(=O)c1nn(-c2ccc(OC)cc2)c(=O)c2c(NC(=O)Cc3ccccc3)scc12	/	/	10	-1	/	/
SMILES	Pf growth 48h	Pf growth 96h	Cycloheximide cs	Shiga toxin inh	SARS PLpro yeast	NS1 function inh
Fc1ccccc1CSc1nnc(-c2ccccc2)o1	258%	/	50*	75*	-14%	-94%
Cc1ccc(CC(=O)N2CCN(c3ccc([N+](=O)[O-])cc3)CC2)cc1	-20%	?	3	-4	-1%	9%
O=C(COC(=O)CC1CC2CCC1C2)NCc1ccccc1 (configuration not stated)	/	/	/	/	4%	/
O=C(CCn1c(=S)oc2ccccc21)Nc1ccc2c(c1)OCCO2	14%	58%	15*	13	0%	-3%
Cc1cc(Cl)ccc1C(=O)C1CCCN(C(=O)/C=C/c2cnn(C)c2)C1 (configuration not stated)	8%	4.1µM*	1	-9	-1%	-4%
CCn1cc(C(=O)O)c(=O)c2cnc(N3CCN(C(=S)Nc4ccccc4)CC3)nc21	0.12µM*	?	-2	11	0%	?
CC(/C=C/c1ccc(OCc2ccccc2)cc1)=N\O	233%	24%	60*	77*	4%	-9%
Cc1cc(C(=O)CSc2ccccc2)cc(C)c1O	60%	78%	61*	71*	-4%	-7%
Cc1cc(NC(=O)Nc2cccc(C)c2C)no1	28%	43%[1.15 µM]	16	18	-1%	/
CNc1ccc(/C=C2\COc3ccccc3C2=O)cc1[N+](=O)[O-]	/	15%	-2	15	5%	2%
Nc1nc2ccc([N+](=O)[O-])cc2[nH]1	?	-13%	-3	15	0%	0%
CC1(C2CC2)NC(=O)N(CC(=O)Nc2ccccc2F)C1=O (configuration not stated)	-8%	6%	/	/	-6%	/
O=C(CCNS(=O)(=O)c1cccs1)N1CCCCCC1	61%	?	33*	102*	4%	9%
CC(=O)Nc1ccc(S(=O)(=O)Nc2ccccc2C(=O)N2CCCC2)cc1	2%	35%	-5	-4	1%	5%
Nc1ccc2oc(-c3cccs3)nc2c1	123%	/	46*	86*	-5%	-11%
NC(=O)Cn1c(=O)n(CCCC(=O)NC2CCN(Cc3ccccc3)CC2)c(=O)c2ccccc21	/	4%	-4	-9	-3%	-2%
COc1ccc(CN(Cc2cccnc2)C(=S)NCCc2ccccc2)cc1OC	?	15µM*	-2	-13	2%	?
Cc1nn(Cc2cccc(F)c2)c(C)c1NC(=O)c1ccc(COc2ccccc2Cl)cc1	13µM*	/	18	6	1%	-2%
O=C(CSc1ncnc2c1cnn2-c1ccccc1)Nc1ccccc1	27%	-4%	-3	-6	-1%	-16%
